Our source for the composite z-score and z-score values is PubChem BioAssay.

Assay [1] is described as follows: compounds binding Alexa647 anti-His antibody – biochemical, small-molecule microarray, 635 nm fluorescence, artefact control for SMM control protein annotation, primary screen (AID 1128).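 Note: score merges feature fluorescence with signal-to-noise for each printed compound spot.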 To be noted: higher = more signal.
The test system of assay [2] is Human papillomavirus type 1a E7 protein (residues 1-88). The assay is described as follows: HPV1a E7 small-molecule binders, primary screen, biochemical, small-molecule microarray, residues 1-88, 635 nm (AID 1129). Conditions: small-molecule microarray binding, fluorescence 635 nm; higher = more signal.
The target in assay [3] is Focal adhesion kinase 1 (Homo sapiens) (UniProt Q05397). The assay is described as follows: PTK2 protein binding on printed compound slides – biochemical, small-molecule microarray, 635/667 nm fluorescence, BSA, DTT, primary screen (AID 1130).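 Note: composite of spot emission at 667 nm and signal to noise over triplicate slides.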 Conditions: 635 nm fluorescence, higher = more signal.
Chain of Focal adhesion kinase 1 (Homo sapiens) (Q05397 whole entry, looked up): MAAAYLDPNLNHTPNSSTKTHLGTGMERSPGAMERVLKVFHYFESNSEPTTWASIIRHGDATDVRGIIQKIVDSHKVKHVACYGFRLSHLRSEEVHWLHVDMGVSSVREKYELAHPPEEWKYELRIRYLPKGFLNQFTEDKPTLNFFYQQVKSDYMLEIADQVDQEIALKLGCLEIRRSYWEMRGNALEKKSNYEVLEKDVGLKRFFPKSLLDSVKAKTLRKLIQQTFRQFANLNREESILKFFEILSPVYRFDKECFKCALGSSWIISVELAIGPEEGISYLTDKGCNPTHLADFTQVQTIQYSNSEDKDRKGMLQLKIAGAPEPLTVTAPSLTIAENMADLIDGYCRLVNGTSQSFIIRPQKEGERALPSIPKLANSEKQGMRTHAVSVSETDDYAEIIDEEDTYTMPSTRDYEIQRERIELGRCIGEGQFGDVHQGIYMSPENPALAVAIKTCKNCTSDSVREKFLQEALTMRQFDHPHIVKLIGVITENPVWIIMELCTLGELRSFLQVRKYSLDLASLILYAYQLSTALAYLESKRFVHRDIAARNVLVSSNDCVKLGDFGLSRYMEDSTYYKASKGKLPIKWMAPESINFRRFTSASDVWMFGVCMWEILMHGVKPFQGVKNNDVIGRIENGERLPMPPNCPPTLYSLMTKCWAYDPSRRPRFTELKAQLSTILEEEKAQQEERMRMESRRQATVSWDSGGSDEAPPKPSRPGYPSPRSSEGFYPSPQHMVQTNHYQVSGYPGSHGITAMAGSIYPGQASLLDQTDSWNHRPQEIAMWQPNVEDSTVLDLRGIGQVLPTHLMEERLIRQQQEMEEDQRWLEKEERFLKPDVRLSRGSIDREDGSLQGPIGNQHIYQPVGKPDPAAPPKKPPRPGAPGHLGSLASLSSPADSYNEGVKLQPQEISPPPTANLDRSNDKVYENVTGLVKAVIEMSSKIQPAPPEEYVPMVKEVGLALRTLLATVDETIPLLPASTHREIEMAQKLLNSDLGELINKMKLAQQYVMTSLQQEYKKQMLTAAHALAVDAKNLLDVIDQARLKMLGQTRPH
The test system of assay [4] is Fibrinogen (Alexa647-labelled). The assay is described as follows: Alexa647-fibrinogen binding to printed small molecules – biochemical, small-molecule microarray, 635/667 nm fluorescence, artefact control for SMM control-protein annotation, profiling panel (AID 1131).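 Note: z-score merges 667 nm fluorescence with per-spot signal-to-noise over triplicate slides.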 To be noted: fibrinogen-A647 binding fluorescence, higher = more signal.
In assay [5] the target is Follistatin (Homo sapiens) (UniProt P19883). The assay is described as follows: FST protein binding to printed compounds – biochemical, small-molecule microarray, 635/667 nm fluorescence, primary screen (AID 1132). Conditions: 635 nm fluorescence, higher = more signal.
Chain of Follistatin (Homo sapiens) (P19883 whole entry, looked up): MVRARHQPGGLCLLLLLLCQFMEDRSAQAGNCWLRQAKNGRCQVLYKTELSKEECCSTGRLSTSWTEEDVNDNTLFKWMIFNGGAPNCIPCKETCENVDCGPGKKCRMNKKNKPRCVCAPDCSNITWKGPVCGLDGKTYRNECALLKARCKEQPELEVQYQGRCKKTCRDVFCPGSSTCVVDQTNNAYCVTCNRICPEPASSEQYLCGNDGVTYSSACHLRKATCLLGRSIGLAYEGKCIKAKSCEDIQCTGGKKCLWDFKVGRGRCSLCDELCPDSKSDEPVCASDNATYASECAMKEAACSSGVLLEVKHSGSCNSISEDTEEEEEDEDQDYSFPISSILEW
Assay [6] has as its target Fibroblast growth factor 2 (Homo sapiens) (UniProt P09038). The assay is described as follows: basic fibroblast growth factor binding to printed compounds – biochemical, small-molecule microarray, 635/667 nm fluorescence, primary screen (AID 1133). To be noted: FGF2, fluorescence 635/667, higher = more signal.
Assay [7] is described as follows: JC-1 mitochondrial potential readout, lung cancer cells – cell-based, A549, JC-1 fluorescence, basal, 24 h, 100 nL, profiling panel (AID 1138).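 Note: A549 lung adenocarcinoma cells under basal conditions with no added stimulus; test concentration not given here.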 Conditions: higher = more signal.
A further assay concerns Lefty1. The assay is described as follows: Lefty1 protein binding to printed compounds – biochemical, small-molecule microarray, 635/667 nm fluorescence, primary screen (AID 1139). Conditions: fluorescence 635/667, higher = more signal.
The test system of assay [8] is wheat germ agglutinin (Triticum aestivum), Alexa647-labelled. The assay is described as follows: Alexa647-WGA lectin binding to printed small molecules – biochemical, small-molecule microarray, 635/667 nm fluorescence, artefact control for SMM control-protein annotation, profiling panel (AID 1140).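 Note: score merges 667 nm feature emission with signal to noise over triplicate slides.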 Conditions: WGA-A647 binding, 635 nm fluorescence, higher = more signal.

Assay [9] concerns the target Luciferin 4-monooxygenase (Photinus pyralis) (UniProt P08659). The assay is described as follows: inhibition of purified Photinus pyralis luciferase – biochemical, luminescence, purified enzyme, 2006 set, primary screen (AID 1141).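 Note: cell-free assay with purified firefly luciferase at 100 ng per well in PBS; test concentration not given here.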 Conditions: purified firefly luciferase, SteadyGlo luminescence, 30 min; higher = more signal, called active from +8 up or from −8 down.
The test system of assay [10] is Wnt5a (protein binding on small-molecule microarray). The assay is described as follows: small molecules binding Wnt5a protein – biophysical, small-molecule microarray, 635/667 nm fluorescence, primary screen (AID 1142).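 Note: fluorescence read at 667 nm with signal to noise per printed feature.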 To be noted: 635 nm fluorescence, higher = more signal.
Assay [11] is described as follows: ATP-based viability of Huh7 replicon cells – cell-based, CellTiter-Glo luminescence, basal, 48 h, cytotoxicity control for HCV replication inhibitor project, primary screen (AID 1143).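 Note: Huh7 hepatoma cells carrying a hepatitis C replication reporter with no stimulus; test concentration not given here.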 To be noted: higher = more signal, called active from +8 up or from −8 down. On the technique in general: Replicon systems follow genome replication, usually without infectious particles.

A short description of assay [12]: Pseudomonas biofilm growth suppression – PAO1 strain, BacTiter-Glo luminescence, LB-PBS, primary screen (AID 1144). Conditions: P. aeruginosa PAO1 biofilm, 12 h, higher = more signal.
A short description of assay [13]: basal CRE-LacZ reporter activity in PC12 – cell-based, unstimulated, primary screen (AID 1145). To be noted: no forskolin, luminescence, 4.5 h, higher = more signal, called active from +8 up or from −8 down.
Assay [14] can be described thus: forskolin-driven CRE-LacZ activity in PC12 – cell-based, CRE-LacZ reporter, forskolin-stimulated, primary screen (AID 1146).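 Note: PC12 cells with 6xCRE LacZ reporter stimulated by forskolin 10 µM; beta-galactosidase reporter signal reflecting CREB driven transcription.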 Conditions: luminescence, 4.5 h, higher = more signal, called active from +8 up or from −8 down.
The target of assay [15] is Streptavidin (Streptomyces avidinii) (UniProt P22629). The assay is described as follows: compounds binding control protein streptavidin – biophysical, small-molecule microarray, 635/667 nm fluorescence, artefact control for SMM compound annotation, primary screen (AID 1147).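 Note: signal reflects streptavidin binding to arrayed compounds as a control protein.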 To be noted: higher = more signal.
Chain of Streptavidin (Streptomyces avidinii) (P22629 whole entry, looked up): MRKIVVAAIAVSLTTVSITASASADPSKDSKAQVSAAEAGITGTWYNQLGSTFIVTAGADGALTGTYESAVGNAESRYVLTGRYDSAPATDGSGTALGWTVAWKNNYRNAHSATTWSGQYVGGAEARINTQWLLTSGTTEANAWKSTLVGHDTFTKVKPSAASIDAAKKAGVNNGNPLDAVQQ
The nature of assay [16]: probe aInhba binding on compound microarray – biochemical, small-molecule microarray, 635/667 nm fluorescence, primary screen (AID 1148).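 Note: score merges 667nm spot fluorescence with signal-to-noise for antibody binding to printed compounds.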 Conditions: higher = more signal.
Assay [17] has as its target Torsin-1A (Homo sapiens) (UniProt O14656). The assay is described as follows: TOR1A wild-type binding on microarray – cell lysate, small-molecule microarray, lysate, 635/667 nm, primary screen (AID 1149). To be noted: COS7 hTOR1A-WT lysate, 635 nm fluorescence, higher = more signal.
Assay [18] has the same target. The assay is described as follows: torsin A mutant lysate binding on microarrays – cell lysate, small-molecule microarray, COS7 lysate, 635/667 nm fluorescence, primary screen (AID 1150).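 Note: score pools 667 nm emission and signal to noise measuring lysate protein binding.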 Conditions: COS7 hTOR1A mutant lysate, 635 nm fluorescence, higher = more signal.
Assay [19] deals with Sonic hedgehog protein (Shh). The assay is described as follows: Sonic hedgehog microarray binding compounds – biochemical, small-molecule microarray, 635/667 nm fluorescence, primary screen (AID 1151).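 Note: Shh protein binding to compounds spotted on small-molecule microarray slides; score combines spot fluorescence intensity with signal-to-noise across triplicate slides.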 To be noted: 635 nm fluorescence, higher = more signal.

The source made the active and inactive calls. Unless noted, the rule behind the calls is not given here.

Chain of Luciferin 4-monooxygenase (Photinus pyralis) (P08659 whole entry, looked up): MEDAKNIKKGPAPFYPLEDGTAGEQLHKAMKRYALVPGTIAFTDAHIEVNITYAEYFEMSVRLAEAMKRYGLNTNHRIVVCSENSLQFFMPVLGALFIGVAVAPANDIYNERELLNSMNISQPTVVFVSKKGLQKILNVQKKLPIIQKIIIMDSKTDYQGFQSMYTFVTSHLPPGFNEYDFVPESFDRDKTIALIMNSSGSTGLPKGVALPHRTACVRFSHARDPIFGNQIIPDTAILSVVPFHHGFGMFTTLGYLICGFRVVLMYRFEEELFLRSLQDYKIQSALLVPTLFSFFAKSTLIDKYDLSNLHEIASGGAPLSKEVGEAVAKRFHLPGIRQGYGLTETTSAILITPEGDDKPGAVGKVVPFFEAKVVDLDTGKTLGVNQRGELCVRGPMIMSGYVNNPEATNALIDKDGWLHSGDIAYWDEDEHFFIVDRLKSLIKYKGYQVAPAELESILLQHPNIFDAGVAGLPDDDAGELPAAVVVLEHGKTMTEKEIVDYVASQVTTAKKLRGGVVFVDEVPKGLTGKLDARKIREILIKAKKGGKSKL
Chain of Fibroblast growth factor 2 (Homo sapiens) (P09038 whole entry, looked up): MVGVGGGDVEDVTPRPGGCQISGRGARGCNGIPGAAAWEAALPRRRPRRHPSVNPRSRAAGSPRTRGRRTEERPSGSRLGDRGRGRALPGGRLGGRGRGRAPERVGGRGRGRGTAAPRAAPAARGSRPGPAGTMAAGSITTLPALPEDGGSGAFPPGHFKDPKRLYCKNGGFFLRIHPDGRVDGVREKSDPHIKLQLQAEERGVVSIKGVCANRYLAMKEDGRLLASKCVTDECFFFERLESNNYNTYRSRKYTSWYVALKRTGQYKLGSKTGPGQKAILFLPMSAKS
Chain of Torsin-1A (Homo sapiens) (O14656 whole entry, looked up): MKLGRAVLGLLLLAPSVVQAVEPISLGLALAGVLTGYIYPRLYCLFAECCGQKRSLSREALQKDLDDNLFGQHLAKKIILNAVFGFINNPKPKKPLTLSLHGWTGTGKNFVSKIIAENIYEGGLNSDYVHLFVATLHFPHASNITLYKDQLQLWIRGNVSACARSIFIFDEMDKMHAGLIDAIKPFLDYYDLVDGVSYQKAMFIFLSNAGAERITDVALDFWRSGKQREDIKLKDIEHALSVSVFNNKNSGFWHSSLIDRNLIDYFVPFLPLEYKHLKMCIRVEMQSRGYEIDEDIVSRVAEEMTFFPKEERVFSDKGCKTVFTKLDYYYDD

Regarding `CC(C)C[C@@H]1NC(=O)[C@@H]2C[C@H](C(=O)NCCCCCN)[C@H](c3ccc(O)cc3)N2C1=O`, the composite z-score came out at 0.854 in [1]; 1.15 in assay [2]; 0.269 in assay [3]; 0.761 in assay [4]; 1.43 in assay [5]; 1.66 in assay [6]. Also, the composite z-score with Lefty1 is 1.3; in [8], 0.899; in [10] it was 0.329; in assay [15] it was 1.01; in assay [16] it was -0.171; with Torsin-1A (Homo sapiens) [17], 0.457. The values for the composite z-score (in the assay with Torsin-1A (Homo sapiens) [18]; in assay [19]) were 0.465 and 2.04, respectively. Besides, the z-score was -0.188 in assay [7]; -0.348 (inactive) in assay [9]; -0.079 (inactive) in assay [11]; -0.422 (inactive) in assay [12]; 0.411 (inactive) in assay [13]; 0.437 (inactive) in [14].
For `COC(=O)c1c2oc(c1C(=O)OC)C(=O)N(C)Cc1cn(nn1)C[C@H](Cc1ccccc1)NC(=O)N[C@H](CO)CC2`, the composite z-score is -0.0688 in [1]; -1.52 in [2]; -0.27 in assay [3]; -1.15 in assay [4]; -0.0414 in assay [5]; -0.438 in assay [6]. For the same compound, the composite z-score is 0.244 in the assay with Lefty1; -0.272 in assay [8]; -0.334 in assay [10]; -0.403 in assay [15]; -0.0576 in assay [16]; -0.794 in the assay with Torsin-1A (Homo sapiens) [17]. Besides, the composite z-score is -0.641 in the assay with Torsin-1A (Homo sapiens) [18] and 0.624 in assay [19]. For the same compound, the z-score in [7] was -0.209; in [9], 0.247 (inactive); in assay [11] it was 0.336 (inactive); in [12], 0.553 (inactive); in [13], 0.148 (inactive); in assay [14] it was -0.324 (inactive).
Take `COc1ccccc1CN1C(=O)c2ccccc2[C@](Cc2ccccc2I)(C(=O)NCC(F)(F)F)[C@@H]1c1ccc(CO)cc1`: the composite z-score in [1] was found to be 2.25; in assay [2] it was 1.24; in [3] it was 0.473; in assay [4], 0.74; in [5], 1.26; in [6] it was 0.342. Further, the composite z-score in the assay with Lefty1 was determined as 0.168; in [8], 0.887; in [10], 0.431; in assay [15], 1.14; in assay [16], 0.189; in the assay with Torsin-1A (Homo sapiens) [17], 1.36. Also, the values for the composite z-score (in the assay with Torsin-1A (Homo sapiens) [18]; in assay [19]) were -0.103 and 0.251, respectively. The z-score was -0.878 in assay [7]; 0.347 (inactive) in assay [9]; -2.75 (inactive) in assay [11]; -0.243 (inactive) in assay [12]; -0.735 (inactive) in assay [13]; 6.82 (inactive) in assay [14].
As for `O=C1C2C=CC(C(O)c3ccc(Br)cc3)N(Nc3ccccc3F)C2C(=O)N1c1ccccc1` (stereo not given), the composite z-score was 2.57 in assay [1]; 0.992 in [2]; -0.312 in assay [3]; 0.967 in assay [4]; 0.0288 in [5]; -0.265 in assay [6]. Also, the composite z-score in the assay with Lefty1 was -0.107; in assay [8], 0.672; in [10], -0.0758; in assay [15], 0.738; in assay [16] it was -0.204; with Torsin-1A (Homo sapiens) [17], -0.423. The composite z-score was -0.0946 with Torsin-1A (Homo sapiens) [18] and -0.481 in assay [19]. Further, the z-score in assay [7] was 0.147; in assay [9] it was 1.71 (inactive); in assay [11] it was -2.94 (inactive); in assay [12], -1.76 (inactive); in assay [13], -1.02 (inactive); in assay [14] it was -0.0733 (inactive).
